Tests used:
Assay in all cases: PBM binding z-score (relative to random genomic background probes); higher = stronger binding; sequences stand for … in GC…GCGATTGACAGCGTAGAATGAAGG
[1] = tested on: FXR:RXRa (NR concentration 270 nM, RXRa partner concentration 90 nM)
Summary of the method: (§1)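 Ligand-free nuclear receptor dimers were bound for 1 h to custom Agilent 4×180K protein-binding microarrays. Detection used antibodies against each partner (one per run). Binding z-scores rest on regression-normalized fluorescence, with random background probes as the reference.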

[2] = tested on: LXRa:RXRa (NR concentration 270 nM, RXRa partner concentration 90 nM)
Summary of the method: as §1

[3] = tested on: LXRa homodimer (NR concentration 270 nM)
Summary of the method: as §1

[4] = tested on: LXRb:RXRa (NR concentration 270 nM, RXRa partner concentration 90 nM)
Summary of the method: as §1

[5] = tested on: LXRb homodimer (NR concentration 270 nM)
Summary of the method: as §1

[6] = tested on: PPARa:RXRa (NR concentration 270 nM, RXRa partner concentration 90 nM)
Summary of the method: as §1

[7] = tested on: PPARg:RXRa (NR concentration 180 nM, RXRa partner concentration 90 nM)
Summary of the method: as §1

[8] = tested on: PPARg:RXRa 270nM:90nM, anti-RXR (NR concentration 270 nM, RXRa partner concentration 90 nM)
Summary of the method: as §1

[9] = tested on: PPARg:RXRa 30nM:10nM, anti-RXR (NR concentration 30 nM, RXRa partner concentration 10 nM)
Summary of the method: as §1

[10] = tested on: PPARg:RXRa 90nM:30nM, anti-RXR (NR concentration 90 nM, RXRa partner concentration 30 nM)
Summary of the method: as §1

[11] = tested on: PPARg:RXRa DBDmut IVT, anti-RXR (DBD mutation: RXRa K156A/R161A, NR concentration 270 nM, RXRa partner concentration 90 nM)
Summary of the method: as §1

[12] = tested on: PPARg:RXRa IVT, anti-PPARg (NR concentration 270 nM, RXRa partner concentration 90 nM)
Summary of the method: as §1

[13] = tested on: PPARg DBDmut:RXRa IVT, anti-PPARg (DBD mutation: PPARg1 K132A/R137A, NR concentration 270 nM, RXRa partner concentration 90 nM)
Summary of the method: as §1

[14] = tested on: PPARg DBDmut IVT, anti-PPARg (DBD mutation: PPARg1 K132A/R137A, NR concentration 270 nM)
Summary of the method: as §1

[15] = tested on: PPARg homodimer (NR concentration 180 nM)
Summary of the method: as §1

[16] = tested on: PXR:RXRa (NR concentration 270 nM, RXRa partner concentration 90 nM)
Summary of the method: as §1

[17] = tested on: PXR homodimer (NR concentration 270 nM)
Summary of the method: as §1

[18] = tested on: RARa:RXR (NR concentration 270 nM, RXRa partner concentration 90 nM)
Summary of the method: as §1

[19] = tested on: RARa homodimer (NR concentration 270 nM)
Summary of the method: as §1

[20] = tested on: RARb:RXRa (NR concentration 270 nM, RXRa partner concentration 90 nM)
Summary of the method: as §1

Row | Sequence | PBM binding z-score [1] | PBM binding z-score [2] | PBM binding z-score [3] | PBM binding z-score [4] | PBM binding z-score [5] | PBM binding z-score [6] | PBM binding z-score [7] | PBM binding z-score [8] | PBM binding z-score [9] | PBM binding z-score [10] | PBM binding z-score [11] | PBM binding z-score [12] | PBM binding z-score [13] | PBM binding z-score [14] | PBM binding z-score [15] | PBM binding z-score [16] | PBM binding z-score [17] | PBM binding z-score [18] | PBM binding z-score [19] | PBM binding z-score [20]
1 | TTACGAAGGTGAGCTGAGGTCGTTGATCCAACTC | 2.65 | 1.46 | -0.333 | 0.8 | -0.914 | 1.52 | 0.0154 | 0.637 | -0.115 | 0.0816 | 0.758 | 1.28 | -0.294 | -0.134 | 0.215 | 5.29 | 0.95 | 1.56 | -0.794 | 1.79
2 | CGTCAAAGTCCAACTAAGGTAACGTAAAGCACGC | 0.904 | 0.0247 | 0.14 | -0.00355 | 0.104 | 0.088 | 0.536 | -0.0783 | -0.0174 | 0.18 | 0.179 | 0.394 | 0.436 | -0.503 | 0.498 | 0.234 | 0.179 | 1.23 | 0.41 | 1.9
3 | TAGCCTAGGTCATTGGGCCAGTGTAGTACGCATC | 4.3 | 3.42 | 0.864 | 2.46 | 0.102 | 3.86 | 3.6 | 3.76 | 0.587 | 2.41 | 2.97 | 4.15 | 1.07 | -0.249 | 0.874 | 1.41 | -0.395 | 2.15 | -0.103 | 3.69
4 | GCTAGTTGGTCAGTAAAAGGTCAAACACCGGTCG | 3.88 | 5.14 | 6.12 | 4.91 | 1.54 | 4.71 | 2.68 | 4.45 | 2.84 | 4.37 | 1.17 | 2.62 | -0.0315 | 0.251 | 4.94 | 5.21 | 1.94 | 6.29 | 1.53 | 4.13
5 | ACTATTAGTGGACTTAGGGCAACCGATACGACGC | 0.086 | -0.113 | -0.0613 | -0.278 | 0.0908 | -0.455 | 0.923 | 0.348 | 0.284 | 0.211 | 0.261 | 0.425 | 0.622 | 0.53 | -0.531 | -0.184 | 0.307 | -0.1 | 0.447 | 0.196
6 | CCAGACAGGTGAAAGGTAATTCAGTCTGGTACGC | 0.605 | 0.764 | -0.068 | 0.645 | -0.433 | 3.29 | 5.24 | 5.83 | 4.2 | 5.95 | 2.07 | 2.63 | -0.0152 | -0.567 | 1.43 | 0.676 | -0.138 | 1.49 | 0.566 | 0.958
7 | CATAGCAGGCCAGGGTCACTCAAGCATTTCGCTT | 2.42 | 1.71 | -0.165 | 2.2 | 0.0433 | 3.42 | 1.88 | 2.27 | 0.29 | 1.54 | 1.4 | 2.14 | -0.201 | -0.525 | 1.38 | 2.93 | -0.247 | 3.63 | -0.0529 | 2.79
8 | AGAATGAGGTTATTAAGACCAGGGAATTGCGGTC | 1.7 | 1.52 | -0.287 | 1.09 | -0.232 | 2.8 | 1.57 | 1.93 | 0.533 | 1.05 | 2.67 | 2.43 | 1.16 | 0.232 | 0.709 | 1.02 | -0.304 | 1.49 | -0.0801 | 1.38
9 | TCAGACAGGTGAAGGTAAATCAGGTACGCAGTCG | 1.69 | 1.37 | 0.109 | 1.11 | 0.081 | 1.6 | 0.829 | 2.39 | 4.45 | 3.31 | 2.98 | 1.27 | -0.386 | 0.474 | 1.11 | 0.994 | 0.51 | 1.26 | 0.658 | 1.4
10 | GCTAGTTGGTCAGGAAAAGGTCACACACCGGTCG | 3.35 | 3.85 | 3.43 | 3.75 | 0.375 | 4.05 | 2.57 | 3.82 | 1.41 | 3.07 | 0.896 | 2.59 | -0.101 | 0.0698 | 5.18 | 4.97 | 1.13 | 5.97 | 3.68 | 4.17
11 | TCTTGTAGGTCAACAGGAGGTTAAGAAAGATCGA | 5.53 | 4.75 | 1.77 | 3.93 | 1.27 | 5.74 | 7.68 | 6.79 | 5.3 | 6.38 | 6.99 | 8.17 | 2.81 | 3.87 | 2.63 | 3.9 | -0.245 | 4.71 | 0.468 | 4.57
12 | CCTCGGAGGACAGAAGCTCAGAGCTGTCCGCTTT | -0.605 | -0.517 | -0.873 | -1.16 | -0.889 | -1.83 | -0.876 | -1.61 | -1.52 | -1.69 | -0.36 | -1.19 | -1.19 | -2.47 | -1.01 | -1.09 | -1.12 | -1.41 | -0.553 | 0.0741
13 | AGAACGATGGCAATGAGTTGATAGCACGGGTGGC | -0.517 | -0.814 | -0.366 | -1.05 | -0.645 | -0.643 | 0.654 | -0.25 | -0.674 | -0.599 | -0.597 | -0.751 | 0.0197 | -0.258 | -0.596 | -0.563 | -0.0123 | -0.325 | -0.149 | -0.604
14 | CCTCGGAGGACAACAGGAGCTCAGAGCTGCCAGA | -0.156 | -0.474 | -0.523 | -0.921 | -0.933 | -0.767 | -0.107 | -1 | -0.714 | -0.999 | 0.0652 | -0.614 | -1.06 | -2.08 | -0.744 | -0.836 | -0.522 | -0.894 | -0.387 | 0.83

From the supplement of paper PMC6555819
